Inconclusive results are not listed. The source made the active and inactive calls. Unless noted, calls come from the whole dose curve; as a rule, active = well fitted curve in the direction sought with a large enough effect; inconclusive = small, poorly fitted or top-dose-only effect, or another doubt; inactive = no such curve, though single readings can be large; an effect the other way counts as inactive or inconclusive.
Assays:
[1] = MultiTox-Fluor Cytotoxicity Assay - LYMP1-001 - Live Cells (AID 947);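 note: 0% = DMSO only and full inhibition = tetraoctylammonium bromide control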
[2] = Cell Viability - LYMP2-010 (AID 981);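 note: cells exposed to compound for 24 hours at 37 °C; % is set by controls: 0 for no effect and ±100 for the full control effect; nearly all actives have a fitted effect of over 55% in size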
In short: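 This 24 hr viability screen uses LYMP2-010 lymphoblastoid cells, quantifies ATP via luciferase luminescence, and derives AC50 from Hill fits of qHTS concentration-response data.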

[3] = Cell Viability - LYMP2-018 (AID 985);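 note: compound exposure lasted 24 hr at 37 °C; plate controls were DMSO only for no effect and tetraoctylammonium bromide at 92 µM for full effect; nearly all actives have a fitted effect of over 50% in size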
In short: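 In this qHTS viability assay, cells are treated for 24 hr and cellular ATP is quantified by luciferase-based luminescence, with tetraoctylammonium bromide as positive control.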

[4] = target: Thyroid hormone receptor beta (Homo sapiens) (UniProt P10828); assay: qHTS assay for small molecule antagonists of thyroid hormone receptor beta signaling (AID 588547; active = well fitted inhibition curve with a large enough effect in the signal ratio, with a control signal flat, not every such curve was filed as active; the % refers to the signal ratio;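 note: cells stimulated with 0.4 nM T3 agonist during compound exposure; series mostly up to about 77 µM; % is set by controls: 0 for no effect and ±100 for the full control effect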); details: TR-UAS-bla HEK293, beta-lactamase ratio, antagonist mode, 18 h
Chain of Thyroid hormone receptor beta (Homo sapiens) (P10828 whole entry, looked up): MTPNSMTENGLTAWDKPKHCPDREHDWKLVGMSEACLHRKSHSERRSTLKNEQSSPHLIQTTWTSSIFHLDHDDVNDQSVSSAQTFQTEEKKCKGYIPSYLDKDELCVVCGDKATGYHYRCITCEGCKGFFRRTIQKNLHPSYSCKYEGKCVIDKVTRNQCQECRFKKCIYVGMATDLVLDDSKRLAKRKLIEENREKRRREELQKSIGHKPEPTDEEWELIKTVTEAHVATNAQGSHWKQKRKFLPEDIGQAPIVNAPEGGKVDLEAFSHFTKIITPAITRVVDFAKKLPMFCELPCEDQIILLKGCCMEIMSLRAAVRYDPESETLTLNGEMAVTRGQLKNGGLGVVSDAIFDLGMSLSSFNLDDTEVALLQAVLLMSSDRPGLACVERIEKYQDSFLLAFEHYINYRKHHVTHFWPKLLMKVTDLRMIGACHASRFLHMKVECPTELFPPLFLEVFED
In short: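 Inhibition of T3-driven (0.4nM final) beta-lactamase reporter activity was measured over 0.59 nM to 92 uM compound after 18 h at 37 C. The cells were GripTite HEK293 TR-UAS-bla in charcoal/dextran-stripped serum, with CCF4 ratio read-out and IC50 from Hill fits.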

[5] = qHTS assay to identify small molecules that stimulate interleukin-8 (IL-8) secretion (AID 651758; active = well fitted activation curve with a large enough effect in the signal ratio; the % refers to the signal ratio; note: 0% is about no effect)
In short: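 Secreted IL-8 measured homogeneously by TR-FRET (two labelled anti-IL-8 antibodies, 1-3 h at room temperature) after a 16 h, 37 C compound treatment of THP-1 cells at 2000 cells/well.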

[6] = target: Nuclear receptor ROR-gamma (Homo sapiens) (UniProt P51449); assay: qHTS assay for small molecule antagonists of the retinoid-related orphan receptor gamma (ROR-gamma) signaling pathway (AID 651802);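 note: CHO cells with doxycycline-induced ROR-gamma expression; luciferase reporter luminescence driven by ROR response element; series mostly up to about 92 µM; % is set by controls: 0 for no effect and ±100 for the full control effect; nearly all actives have a fitted effect of over 60% in size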
Chain of Nuclear receptor ROR-gamma (Homo sapiens) (P51449 whole entry, looked up): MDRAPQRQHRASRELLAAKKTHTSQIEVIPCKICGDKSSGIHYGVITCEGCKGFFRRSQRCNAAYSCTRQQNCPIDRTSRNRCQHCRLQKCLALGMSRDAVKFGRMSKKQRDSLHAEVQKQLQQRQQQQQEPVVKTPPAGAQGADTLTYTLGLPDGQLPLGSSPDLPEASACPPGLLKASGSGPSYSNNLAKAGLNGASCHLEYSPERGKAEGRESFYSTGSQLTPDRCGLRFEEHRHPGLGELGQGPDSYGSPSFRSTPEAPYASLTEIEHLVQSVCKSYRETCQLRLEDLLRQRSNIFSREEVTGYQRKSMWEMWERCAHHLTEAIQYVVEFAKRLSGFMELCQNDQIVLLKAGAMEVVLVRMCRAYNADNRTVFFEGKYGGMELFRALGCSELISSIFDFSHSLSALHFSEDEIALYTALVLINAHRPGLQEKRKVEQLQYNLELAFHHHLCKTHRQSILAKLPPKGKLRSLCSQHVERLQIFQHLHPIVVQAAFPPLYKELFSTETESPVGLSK
In short: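 Doxycycline-induced reporter activity in engineered CHO cells (TET-inducible ROR, RORE-LUC) was measured by luminescence after 16hr compound exposure at 37C.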

C=CCc1ccc2c(c1)OCO2
inactive: Potency [1] | Potency [2] | Potency [3] | activity change % (negative = inhibition) [4] -3.5% | Potency [5] | Potency [6]

— PubChem BioAssay (NCATS)
